# Data: PubChem BioAssay AID602393 (Broad Institute, 2012)
# Among all 350,000 compounds or so, about 7,000 (2%) were called active. Cut-off read from the data, not from the text of the source: active = activation above about 40%; inconclusive = no clear call, values can overlap the other calls; inactive = below that. The full list was thinned out, with actives kept by preference.
# Assay: raisers of Bmi1 knock-in reporter signal – mouse ES cells, Bmi1 luciferase knock-in, single point, esBAF inhibitor project, primary screen (AID 602393);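 note: 0% = median of the plate's neutral control wells and 100% = double that signal; a rise in the Bmi1 reporter signal indicates esBAF inhibition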
# Conditions: 24 h, at 12.5 µM, stronger effect = higher value, 100% = twice the neutral-well signal
row,Compound,reporter increase
1,COc1ccc(NC(=O)N2C[C@H](O)COC[C@@H]3O[C@@H](CC(=O)NCc4ccccc4OC)CC[C@H]32)cc1,2.12% (inactive)
2,C[C@H](CO)N1C[C@H](C)[C@@H](CN(C)CC2CCCCC2)Oc2ccc(NS(=O)(=O)c3cccs3)cc2CC1=O,-1.82% (inactive)
3,O=C1C=C(c2ccc(Cl)cc2)C(=O)N1Nc1ccccc1,-0.361% (inactive)
4,N#CCSc1nc(-c2ccccc2)nc2ccc(F)cc12,-3.61% (inactive)
5,C[C@@H]1CN([C@H](C)CO)C(=O)Cc2cc(NC(=O)C3CCCCC3)ccc2O[C@@H]1CN(C)S(C)(=O)=O,-5.11% (inactive)
6,O=C(Nc1ccccc1N1CCOCC1)c1csc2c1CCCC2,2.6% (inactive)
7,O=C(Nc1ccc(F)cc1)N[C@H]1C=C[C@@H](CC(=O)N2CCOCC2)O[C@H]1CO,-15.4% (inactive)
8,O=C(CNC(=O)c1ccc2ccccc2c1)Nc1ncccc1O,51.4% (active)
9,C[C@@H]1CCCCO[C@@H](CN(C)S(=O)(=O)c2ccc(F)cc2)[C@@H](C)CN([C@@H](C)CO)C(=O)c2cc(NC(=O)Nc3ccc(F)cc3)ccc2O1,3.89% (inactive)
10,CCOC(=O)c1c(C)[nH]c(C(=O)OCC(=O)c2ccc(OC)cc2OC)c1C,6.18% (inactive)
11,Cc1noc(C)c1NC(=O)N[C@@H]1C=C[C@H](CC(=O)N2CCCCC2)O[C@H]1CO,-4.9% (inactive)
12,O=C(COC(=O)c1ccc(F)cc1)NCCCc1ccccc1,-1.61% (inactive)
13,COc1ccc(OCc2cc(C(=O)NCC3(C)COC3)no2)c(Cl)c1,42.9% (active)
14,O=C(NCC[C@@H]1CC[C@@H](NC(=O)C2CCCC2)[C@H](CO)O1)c1cnccn1,-3.83% (inactive)
15,CSCCNC(=O)c1ccc2nc(Cc3ccccc3F)oc2c1,70.4% (active)
16,COc1cc(OC)cc(C(=O)NNC(=O)Cc2cccs2)c1,3.48% (inactive)
17,O=C(Cc1ccc(F)cc1)N/N=C/c1ccc2c(c1)OCO2,52.6% (active)
18,O=C(N/N=C\c1cccc(Br)c1)c1ccccc1-n1cccc1,3.44% (inactive)
19,O=c1cc(Cn2nnc(-c3ccc(Cl)cc3)n2)nc2sccn12,7.92% (inactive)
20,CO[C@@H]1CC[C@@H]2CCOc3ccc(C#N)cc3C(=O)N(C)C[C@H](c3ccccc3)CC(=O)N(C)C[C@H]1O2,-4.55% (inactive)
21,C[C@@H]1CN([C@@H](C)CO)C(=O)c2cc(-c3cccnc3)cnc2O[C@H]1CN(C)Cc1ccc(-c2ccccc2)cc1,-1.47% (inactive)
22,Cc1noc(C)c1S(=O)(=O)N(C)C[C@H]1Oc2ccc(NC(=O)Cc3ccccc3)cc2CC(=O)N([C@@H](C)CO)C[C@H]1C,6.49% (inactive)
23,CCCNC(=O)C[C@@H]1C[C@@H]2c3cc(N(C)C)ccc3O[C@@H]2[C@H](CO)O1,1.01% (inactive)
24,COc1ccc(S(=O)(=O)N(C)C)cc1NC(=O)CSc1ncccn1,-0.957% (inactive)
25,COc1ccccc1-c1cn(CC[C@H]2CC[C@H](NC(=O)Cc3ccccn3)[C@H](CO)O2)nn1,0.363% (inactive)

row,Compound,reporter increase
1,O=C(Nc1cccc(Cl)c1)N1C[C@@H]2[C@H](c3ccccc31)[C@H](CO)N2C(=O)C1CC1,-2.51% (inactive)
2,C[C@@H]1CN([C@H](C)CO)S(=O)(=O)c2ccc(C3=CCCC3)cc2O[C@H]1CN(C)C(=O)CC1CC1,-4.31% (inactive)
3,C[C@@H]1CN([C@H](C)CO)C(=O)c2cc(NC(=O)CCCN(C)C)ccc2O[C@@H](C)CCCCO[C@H]1CN(C)CC1CCCCC1,-2.94% (inactive)
4,C[C@@H]1CN([C@@H](C)CO)C(=O)Cc2cc(NC(=O)CCN3CCOCC3)ccc2O[C@@H]1CN(C)C(=O)Nc1cccc2ccccc12,-0.153% (inactive)
5,C[C@@H]1CCCCO[C@H](CN(C)S(C)(=O)=O)[C@@H](C)CN([C@@H](C)CO)C(=O)c2cc(NC(=O)CCC(F)(F)F)ccc2O1,-0.325% (inactive)
6,CSc1ccccc1-c1nnc(-c2ccc(Cl)cc2)o1,67.2% (active)
7,CN1CCN(C(=O)C[C@@H]2CC[C@@H]3[C@H](COC[C@H](O)CN3CC3CCOCC3)O2)CC1,3.66% (inactive)
8,COc1cccc(C(=O)NNC(=O)c2cccc(F)c2)c1,46.1% (active)
9,FC(F)(F)c1ccccc1Cc1c(-c2ccccc2)nc2c3ccccc3ccn12,3.35% (inactive)
10,Cc1ccccc1C(=O)NC(=S)NC1CC1,19.1% (inactive)
11,C[C@H](CO)N1C[C@H](C)[C@H](CN(C)Cc2ccncc2)Oc2ccc(NC(=O)C3CCCCC3)cc2CC1=O,4.88% (inactive)
12,Cc1ccc(S(=O)(=O)N2C[C@H](O)COC[C@@H]3O[C@H](CC(=O)N[C@H]4CCN(Cc5ccccc5)C4)CC[C@H]32)cc1,-2.58% (inactive)
13,CN1c2ccc(-c3ccccc3F)cc2[C@H]2[C@H](CCN2C(=O)Nc2cc(F)ccc2F)[C@H]1CO,7.83% (inactive)
14,C[C@@H]1CCCCO[C@@H](CN(C)S(=O)(=O)c2ccccc2)[C@H](C)CN([C@H](C)CO)C(=O)c2cc(NC(=O)CCC(F)(F)F)ccc2O1,3.27% (inactive)
15,C[C@H]1CCCCO[C@@H](CN(C)Cc2ccc3c(c2)OCO3)[C@@H](C)CN([C@@H](C)CO)C(=O)c2cc(NS(=O)(=O)c3ccc(F)cc3)ccc2O1,3.56% (inactive)
16,CSc1ccccc1NC(=O)c1cnc2sc(C)cn2c1=O,68.8% (active)
17,O=C(c1ccco1)N1CCN(C(=O)c2ccc(COc3ccc(F)cc3)o2)CC1,-8.59% (inactive)
18,C[C@H](CO)N1C[C@H](C)[C@@H](CN(C)S(=O)(=O)c2ccc(Cl)cc2)Oc2ccc(NS(=O)(=O)c3cccs3)cc2CC1=O,6.86% (inactive)
19,C[C@@H]1CN([C@@H](C)CO)C(=O)c2cc(NC(=O)Cc3ccccc3)ccc2O[C@@H](C)CCCCO[C@H]1CN(C)C(=O)Nc1cccc2ccccc12,1.67% (inactive)
20,Cc1cccc(S(=O)(=O)N[C@H]2CC[C@@H](CCNS(=O)(=O)c3ccccc3F)O[C@H]2CO)c1,-0.839% (inactive)
21,COc1ccc(C(=O)NC2CC(C)(C)NC(C)(C)C2)cc1OC,0.227% (inactive)
22,Cc1cccc(NC(=S)NC(=O)c2ccc(Br)o2)c1,52.3% (active)
23,COC(=O)Cc1c(C)c2ccc(OCC(=O)NCc3ccc4c(c3)OCO4)cc2oc1=O,4.08% (inactive)
24,COc1ccc2nc(SCC(=O)Nc3c(C)cc(C)cc3C)[nH]c2c1,-3.13% (inactive)
25,CCc1nnc(SCc2cccc(F)c2)nc1CC,-1.92% (inactive)

row,Compound,reporter increase
1,CC1CCN(C2=NC(=O)/C(=C/c3ccc(O)cc3)S2)CC1,24.8% (inactive)
2,CCc1c(C)sc(NC(=O)c2cccs2)c1C(N)=O,57.1% (active)
3,Clc1cccc(Cc2c(-c3cccc(Cl)c3)nc3ccc(Cl)cn23)c1,35.2% (inactive)
4,CN(C)c1ccc(CSc2ccccc2)cc1,75.8% (active)
5,C[C@@H](O)C#Cc1cnc2c(c1)C(=O)N([C@@H](C)CO)C[C@H](C)[C@@H](CN(C)CC1CCCCC1)O2,-1.99% (inactive)
6,CN1C(=O)c2cc(NC(=O)c3ccccc3)ccc2OC[C@@H]2O[C@H](CC(=O)NCC3CC3)CC[C@@H]21,6.3% (inactive)
7,CN1CCN(C(=O)C[C@H]2C[C@H]3c4cc(NC(=O)Nc5ccccc5F)ccc4O[C@H]3[C@H](CO)O2)CC1,2.41% (inactive)
8,CCCNC(=O)N(C)C[C@H]1Oc2cc(C3=CCCCC3)ccc2S(=O)(=O)N([C@H](C)CO)C[C@H]1C,-6.45% (inactive)
9,O=C(c1cc(-c2cccs2)on1)N1CCCCC1,-2.46% (inactive)
10,Cc1ccc(-c2csc(N(Cc3ccco3)C(=O)c3cccs3)n2)cc1,2.94% (inactive)
11,COc1ccc([C@H]2CC(=O)C=C(c3ccc(C)cc3)C2)cc1,8.3% (inactive)
12,COc1cccc(CNC(=O)[C@@H]2[C@@H](CO)[C@@H]3Cn4c(ccc(-c5ccncc5)c4=O)[C@H]2N3C(C)=O)c1,5.45% (inactive)
13,COCCNC(=O)COc1ccccc1C,0.533% (inactive)
14,CNC[C@H]1Oc2ccc(NC(=O)Nc3ccc4c(c3)OCO4)cc2CC(=O)N([C@H](C)CO)C[C@H]1C,0.772% (inactive)
15,COc1ccc(C(=O)Nc2ccc3c(c2)OCO3)cc1OC,53.2% (active)
16,O=C1N=C(N2CCc3ccccc3C2)S/C1=C\c1ccc(O)cc1,-1.11% (inactive)
17,O=C(Oc1ccc([N+](=O)[O-])cc1)c1ccc2ccccc2n1,0.987% (inactive)
18,Cc1ccc(NC(=O)c2cc3ccccc3o2)cc1,52.9% (active)
19,O=C(NCC[C@H]1CC[C@H](NC(=O)C2CC2)[C@@H](CO)O1)c1cc(Cl)cc(Cl)c1,1.12% (inactive)
20,Cc1ccc(N2C(=O)SC(N(CC(=O)O)c3ccc(C)cc3)C2=O)cc1 (stereo not given),-3.76% (inactive)
21,COc1ccccc1CNC(=O)C[C@@H]1CC[C@H]2[C@@H](COc3ccc(NS(=O)(=O)c4ccc(C)cc4)cc3C(=O)N2C)O1,1.61% (inactive)
22,O=C(c1cccc([N+](=O)[O-])c1)N1CCN(C(=O)c2ccco2)CC1,-1.81% (inactive)
23,COc1cccc(/C=C/C(=O)Nc2ccc3c(c2)OCCO3)c1,52.9% (active)
24,O=C(COC(=O)c1ccccc1C(=O)c1ccccc1)c1ccco1,-5.33% (inactive)
25,CCCC#Cc1cnc2c(c1)C(=O)N([C@@H](C)CO)C[C@@H](C)[C@@H](CN(C)C(=O)c1ccccc1)O2,-1.26% (inactive)
